# ALDH1A1 inh = ALDH1A1 (human) enzyme inhibition; Potency, µM (top dose mostly 75.3 µM), usual class: inhibitors; 220,000 tested, 7.3% active; AID 1030; Purified ALDH1A1, NADH fluorescence, propionaldehyde substrate; P00352; active = well fitted inhibition curve with a large enough effect, not every such curve was filed as active; inconclusive = small, poorly fitted or top-dose-only effect, or another doubt; inactive = no such curve, though single readings can be large or run the other way
# HttQ103 aggreg = mutant huntingtin aggregation inhibition. PC12 HttQ103-GFP aggregates, Acumen cytometry, 40 h. 220,000 tested, 1.1% active. Potency, µM (titrated, usually from 46.1 µM), usual class: inhibitors; note: nearly all actives have a fitted effect of over 60% in size
#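 Multiplexed with ATP-based cell death, this channel scores GFP aggregates in PC12 cells expressing inducible HTTex1-Q103-GFP. Induction used 100 nM tebufenozide; compounds were tested in concentration series.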
# HTT ATP protect = cytoprotection in Huntington HTT-Q103 PC12 cell model; PC12 HTT-Q103 induced, cytoprotection, ATP luminescence, 40 h; Potency, µM (highest dose often 56.4 µM), actives largely listed as activators; 230,000 tested, 0.14% active; note: nearly all actives have a fitted effect of over 45% in size
#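 Compounds were screened for protection of PC12 cells against cell death after tebufenozide induction (100 nM final) of mutant Huntingtin exon 1 (Q103) fused to GFP.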
# HPGD block = HPGD (human) dehydrogenase inhibition. purified HPGD, NADH fluorescence kinetic, PGE2 substrate. Potency, µM, actives largely listed as inhibitors. 150,000 tested, 4.3% active. AID 894; active = well fitted inhibition curve with a large enough effect, not every such curve was filed as active; inconclusive = small, poorly fitted or top-dose-only effect, or another doubt; inactive = no such curve, though single readings can be large or run the other way
# Target sequence (P15428 whole entry, looked up): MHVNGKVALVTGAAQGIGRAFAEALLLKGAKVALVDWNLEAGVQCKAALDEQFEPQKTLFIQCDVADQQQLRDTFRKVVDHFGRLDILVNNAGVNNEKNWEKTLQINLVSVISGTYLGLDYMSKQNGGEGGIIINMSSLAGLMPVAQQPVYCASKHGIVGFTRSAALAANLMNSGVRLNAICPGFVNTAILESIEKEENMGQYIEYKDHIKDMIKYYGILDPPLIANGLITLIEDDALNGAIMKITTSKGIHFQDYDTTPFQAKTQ
#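 20 nM HPGD preincubated 15 min at room temperature with compound in 50 mM Tris-HCl pH 8, 0.01% Tween 20. Started with 1 mM NAD+ and 30 uM prostaglandin E2; NADH fluorescence (360/450 nm) read 5 times over 30-s intervals, last minus first.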
# PNC assembly inh = blocks assembly of the perinucleolar compartment. PC3M PTB-GFP, PNC prevalence imaging, 16 h; stronger effect = lower value. activity change (PNC), negative = inhibition, % at 10 µM. 140,000 tested, 3.1% active;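 active = readout at or below -70, meaning at least 70% loss of cells showing the perinucleolar compartment, a nuclear body marking cancer cells; inconclusive = readout between -30 and a set limit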
#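 Read-out is percentage of cells bearing a perinucleolar compartment, from automated 20x imaging of fixed, Hoechst-stained PC3M PTB-GFP cells. Cells were seeded 4 h, then exposed 16 h to compound (23 nl of library stock) in duplicate plates.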
# CBFb-RUNX1 inh = blocks binding between human CBF-beta and RUNX1. Q01196+Q13951. AlphaScreen CBFb-His/RUNX1-biotin binding, biochemical. Potency, µM (series often up to 59.8 µM), most hits filed as inhibitors. 230,000 tested, under 10 active. AID 1477
#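 CBFb-His/RUNX1-biotin, 30 nM each, preincubated 20 min RT; compound 15 min RT; Ni + streptavidin beads 50 ng each, 90 min RT; AlphaScreen read.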
# A number is an active result; - = inactive; ? = inconclusive; . = no result given; [ ] = dose if it differs, or a comment. A selection: hits, their analogues and other compounds. The true share with any hit is near 11%. Unless noted, calls come from the whole dose curve; as a rule, active = well fitted curve in the direction sought with a large enough effect; inconclusive = small, poorly fitted or top-dose-only effect, or another doubt; inactive = no such curve, though single readings can be large; an effect the other way counts as inactive or inconclusive.
SMILES,ALDH1A1 inh,HttQ103 aggreg,HTT ATP protect,HPGD block,PNC assembly inh,CBFb-RUNX1 inh
Fc1ccc(NCc2nnc(SCc3nnc(-c4ccccc4)o3)n2Cc2ccccc2)cc1,-,13µM,-[10 µM],28µM,-,-
CCC(C)NC(=O)COC(=O)c1csc2c1CCCC2 (configuration not stated),-,-,-[1.9 µM],25µM,-,-
O=C1C[C@H](c2ccccc2Cl)N1S(=O)(=O)c1ccccc1[N+](=O)[O-],.,.,.,.,.,-
COc1ccc(C(=O)N2CCC3(CCN(Cc4ccncc4)CC3)CC2)cc1,-,.,-,-,.,.
CC(=O)Oc1ccc2c(c1)CCC1C2CC[C@]2(C)C(OC(C)=O)CCC12 (some centres not stated),-,.,.,-,.,-
Cc1nn(-c2ccccc2)c(Cl)c1/C=C1/C(=N)N2N=C(C(C)C)SC2=NC1=O,?,-,.,22.4µM,?,-
O=C(CSc1ccc(-c2ccccc2)nn1)N1CCCc2ccccc21,-,-,-[10 µM],-,-,-
Cn1cccc1C(=O)N1CCC[C@@]2(CCN(Cc3ccccc3)C2)C1,-,.,-,-,.,.
Cc1ccc(S(=O)(=O)NCC23C=CC(O2)C2C(=O)N(c4ccccc4)C(=O)C23)cc1 (configuration not stated),3.55µM,-,-,?,-,-
CC1CC(C)CN(S(=O)(=O)c2ccc(NC(=O)C3COc4ccccc4O3)cc2)C1 (configuration not stated),-,-,-,-,-121.7,-
CCN(CC)CCNc1nc2cc(OC)c(OC)cc2c2nc(-c3ccccc3)nn12,-,-,-,-,-,-
COc1ccc(OC2C=CC(C#Cc3ccc(F)cc3F)OC2CO)cc1 (configuration not stated),-[13.5 µM],.,?,.,.,-[13.1 µM]
Cc1ccc(S(=O)(=O)Nc2ccc(C(OC(=O)c3ccccc3[N+](=O)[O-])(C(F)(F)F)C(F)(F)F)cc2)cc1,?,-,-[10 µM],-,-108,-
COc1ccc(N=NC2=C(O)CC(C)(C)CC2=O)c(OC)c1,0.28µM,-,-[10 µM],-,-,-
O=C(NC(=S)N1CCN(C/C=C/c2ccccc2)CC1)c1ccc(Cl)nc1,18µM,-[9.22 µM],-[10 µM],.,.,-
COC1OC(CO)C(OC2OC(C(=O)O)C(OC3OC(COS(=O)(=O)O)C(OC4OC(C(=O)O)C(OC5OC(CO)C(OC6OC(C(=O)O)C(OC7OC(COS(=O)(=O)O)C(OC8OC(C(=O)O)=C[C@H](O)C8OS(=O)(=O)O)C(O)C7NC(C)=O)[C@@H](O)C6O)C(O)C5NC(C)=O)[C@@H](O)C4O)C(O)C3NC(C)=O)[C@@H](O)C2O)C(O)C1NC(C)=O (some centres not stated),-,-,-,-,.,.
COC(=O)c1c(-c2ccc(C)cc2)csc1NC(=S)NC(=O)c1cc(OC)cc(OC)c1,20µM,-,-[10 µM],-,-,-
O=C(O)C1CC(=O)N(c2ccc(OCc3c(F)cccc3Cl)cc2)C1 (configuration not stated),-,-,-[10 µM],1.58µM,-107.7,-
Cn1cccc1C(=O)N1CCC2(CC1)CCN(c1ccccc1)CC2,-,.,-,-,.,.
Cc1ccc(S(=O)(=O)NC(=O)Nc2nnc(C3CC3)s2)cc1,-,-,-[10 µM],-,-,-
CN1C(=O)SC(Nc2ccccc2)C1=O (configuration not stated),31.6µM,-,-[1.9 µM],-,-,-
O=C(Nc1nc(N2C(=O)c3ccccc3C2=O)n(-c2ccccc2)n1)c1ccc(F)cc1,20µM,-,-,-,-,-
COC(=O)[C@@]1(Cc2ccccc2)[C@H]2c3cc(C(=O)N4CCCC4)n(Cc4ccccn4)c3C[C@H]2CN1C(=O)c1ccccc1,-,.,-,-,.,-
CCN=c1scc(C)n1/N=C/c1ccc(O)c(O)c1O,10µM,-,-,7.08µM,-,?
COC(=O)CSc1nnc(CNC(=O)c2cccs2)n1-c1cc(OC)ccc1OC,20µM,?,-,.,-,-
COC1OC2COC(c3ccccc3)OC2C(O)C1O (configuration not stated),-,.,-[1.9 µM],-,.,-
N=C1N(/N=C/c2ccccc2)C(=Nc2ccccc2)C(=S)N1c1ccccc1,?,-,-[10 µM],-,-100,-
COc1ccc(-c2ccc(SCC(=O)c3cccs3)nn2)cc1OC,-,-[9.22 µM],-,.,.,-
Cc1nc2cccc([N+](=O)[O-])c2n1CCCN(C)C,?,.,-[10 µM],-,.,.
